# According to ChEMBL document CHEMBL5606458, “ASAP - ZIKV NS2B-NS3 protease fluorescence single point” (2024):
# Out of some 2,700 compounds screened, about 160 (5.9%) showed an effect of 50% or more. Many of the other results were omitted from the sample, so strong results are more common in it than they were.
# Target: Nonstructural protein 3 (Zika virus) (UniProt A0A024AXB9)
# [1] = PRVABC59, Concentration 15.0 uM, Number of replicates 1.0
# Nonstructural protein 3 (Zika virus), sequence (A0A024AXB9 as listed by the source): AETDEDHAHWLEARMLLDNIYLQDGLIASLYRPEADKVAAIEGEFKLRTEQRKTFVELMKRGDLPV
compound,measurement,setting,value
O=C(NCc1ccccc1)c1cc(Cl)ccc1NS(=O)(=O)c1ccc(Oc2ccccc2Cl)cc1,inhibition,[1],11.2%
O=C(NCc1ccccc1-c1ccccc1)c1cc(Cl)ccc1NS(=O)(=O)c1ccc(Oc2ccccc2Cl)cc1,inhibition,[1],13.1%
O=C(NCc1ccc(-c2ccccc2)cc1)c1cc(Cl)ccc1NS(=O)(=O)c1ccc(Oc2ccccc2Cl)cc1,inhibition,[1],9%
O=C(NCc1coc(-c2ccccc2)n1)c1cc(Cl)ccc1NS(=O)(=O)c1ccc(Oc2ccccc2Cl)cc1,inhibition,[1],45.4%
O=C(NCc1nnc(-c2ccccc2)o1)c1cc(Cl)ccc1NS(=O)(=O)c1ccc(Oc2ccccc2Cl)cc1,inhibition,[1],54.2%
O=C(NCc1cccc(-c2ccccc2)c1)c1cc(Cl)ccc1NS(=O)(=O)c1ccc(Oc2ccccc2Cl)cc1,inhibition,[1],54.4%
Cn1cccc(CN2CCC(c3c[nH]c4cccnc34)CC2)c1=O,inhibition,"PRVABC59, Concentration 49.5 uM, Number of replicates 2.0, Standard deviation 0.07177165759495889 %",-0.869%
same,inhibition,"PRVABC59, Concentration 99.01 uM, Number of replicates 2.0, Standard deviation 0.38070186159308106 %",1.77%
same,inhibition,"PRVABC59, Concentration 198.0 uM, Number of replicates 2.0, Standard deviation 0.010921765735719036 %",3.27%
O=C(c1cc(Cl)ccc1NS(=O)(=O)c1ccc(Oc2ccccc2Cl)cc1)N1CCNC(=O)C12CCCCC2,inhibition,[1],17.6%
COc1ccccc1[C@H](C)NC(=O)C1CCN(c2ccc(C=O)cc2)CC1,inhibition,"PRVABC59, Concentration 10.0 uM, Number of replicates 1.0",25.4%
Cc1cc(CO)c2cccc(NCc3ccc(C(N)=O)cc3)c2n1,inhibition,"PRVABC59, Concentration 49.95 uM, Number of replicates 2.0, Standard deviation 0.6911398690966805 %",-7.9%
same,inhibition,"PRVABC59, Concentration 99.9 uM, Number of replicates 2.0, Standard deviation 1.6597447488203414 %",-2.82%
Cc1cc(N)cc(CNC(=O)c2ccccc2Cc2cccc3c(CO)cc(C)nc23)c1,inhibition,"PRVABC59, Concentration 49.95 uM, Number of replicates 2.0, Standard deviation 0.03145975642768365 %",34.6%
same,inhibition,"PRVABC59, Concentration 99.9 uM, Number of replicates 2.0, Standard deviation 1.7408307334956623 %",60.7%
Cc1cc(N)cc(CNC(=O)Cc2cccc3c(CO)cc(C)nc23)c1,inhibition,"PRVABC59, Concentration 49.95 uM, Number of replicates 2.0, Standard deviation 1.6254724488978287 %",7.61%
same,inhibition,"PRVABC59, Concentration 99.9 uM, Number of replicates 2.0, Standard deviation 2.5640510708053585 %",31.2%
Cc1cc(N)cc(CNc2cccc3c(CO)cc(C)nc23)c1,inhibition,"PRVABC59, Concentration 49.95 uM, Number of replicates 2.0, Standard deviation 0.17563299841544527 %",36.2%
same,inhibition,"PRVABC59, Concentration 99.9 uM, Number of replicates 2.0, Standard deviation 0.025091199030293523 %",52.6%
Cc1cc(CO)c2cccc(NCc3ccc(S(N)(=O)=O)cc3)c2n1,inhibition,"PRVABC59, Concentration 49.95 uM, Number of replicates 2.0, Standard deviation 2.3986730749821903 %",-5.11%
same,inhibition,"PRVABC59, Concentration 99.9 uM, Number of replicates 2.0, Standard deviation 1.886822696290366 %",-8.96%
Cc1cc(N)cc(CNC(=O)c2cccc(Cc3cccc4c(CO)cc(C)nc34)c2)c1,inhibition,"PRVABC59, Concentration 49.95 uM, Number of replicates 2.0, Standard deviation 0.660675115468642 %",22.4%
same,inhibition,"PRVABC59, Concentration 99.9 uM, Number of replicates 2.0, Standard deviation 1.0067445744655332 %",46.9%
Cc1c(C(=O)N2CCC(n3cc(CO)nn3)CC2)[nH]c2cc(Cl)cc(Cl)c12,inhibition,"PRVABC59, Concentration 49.5 uM, Number of replicates 2.0, Standard deviation 1.4208906347015848 %",4.02%
same,inhibition,"PRVABC59, Concentration 99.01 uM, Number of replicates 2.0, Standard deviation 0.494827603753062 %",9.8%
same,inhibition,"PRVABC59, Concentration 198.0 uM, Number of replicates 2.0, Standard deviation 0.23449629857012413 %",15.6%
Cc1cc(CO)c2cccc(CC(=O)Nc3cc(C)on3)c2n1,inhibition,"PRVABC59, Concentration 49.95 uM, Number of replicates 2.0, Standard deviation 1.089187856250299 %",91.5%
same,inhibition,"PRVABC59, Concentration 99.9 uM, Number of replicates 2.0, Standard deviation 0.03053454880917251 %",93.2%
Cc1cc(CO)c2cccc(CC(=O)Nc3cc(O)[nH]n3)c2n1,inhibition,"PRVABC59, Concentration 49.95 uM, Number of replicates 2.0, Standard deviation 0.5293246306718348 %",-5.29%
same,inhibition,"PRVABC59, Concentration 99.9 uM, Number of replicates 2.0, Standard deviation 0.9008701737196211 %",1.86%
Cc1cc(CO)c2cccc(Cc3cccc(C(=O)Nc4cc(C)on4)c3)c2n1,inhibition,"PRVABC59, Concentration 49.95 uM, Number of replicates 2.0, Standard deviation 0.5505632705734445 %",18.4%
same,inhibition,"PRVABC59, Concentration 99.9 uM, Number of replicates 2.0, Standard deviation 1.053935557806211 %",51.2%
Cc1cc(CO)c2cccc(Cc3ccccc3C(=O)Nc3cc(C)on3)c2n1,inhibition,"PRVABC59, Concentration 49.95 uM, Number of replicates 2.0, Standard deviation 0.7445712834152752 %",-2.77%
same,inhibition,"PRVABC59, Concentration 99.9 uM, Number of replicates 2.0, Standard deviation 1.0119877161772735 %",0.512%
Cc1cc(CO)c2cccc(Cc3cccc(C(=O)Nc4cc(C)[nH]n4)c3)c2n1,inhibition,"PRVABC59, Concentration 49.95 uM, Number of replicates 2.0, Standard deviation 3.093641395210206 %",6.52%
same,inhibition,"PRVABC59, Concentration 99.9 uM, Number of replicates 2.0, Standard deviation 2.134087804085351 %",9.51%
Cc1cc(CO)c2cccc(CC(=O)Nc3cc(C)[nH]n3)c2n1,inhibition,"PRVABC59, Concentration 49.95 uM, Number of replicates 2.0, Standard deviation 1.1960706203468343 %",0.209%
same,inhibition,"PRVABC59, Concentration 99.9 uM, Number of replicates 2.0, Standard deviation 0.6463869966486608 %",7.1%
CNC(=O)c1nc(Cl)ccc1NS(=O)(=O)c1ccc(Oc2ccccc2Cl)cc1,inhibition,"PRVABC59, Concentration 49.5 uM, Number of replicates 2.0, Standard deviation 0.024233932131581936 %",-1.72%
O=C(Nc1nc(Cl)nc2nc[nH]c12)c1cc(Cl)ccc1NS(=O)(=O)c1ccc(Oc2ccccc2Cl)cc1,inhibition,[1],22.5%
Cc1nn([C@@H](C)c2nnnn2C2CC2)cc1C1CCNCC1,inhibition,"PRVABC59, Concentration 49.5 uM, Number of replicates 2.0, Standard deviation 2.3033064314790743 %",-1.29%
same,inhibition,"PRVABC59, Concentration 99.01 uM, Number of replicates 2.0, Standard deviation 2.6844291293545366 %",-0.376%
same,inhibition,"PRVABC59, Concentration 198.0 uM, Number of replicates 2.0, Standard deviation 0.3562668047004051 %",-3.04%
CC(C)(C)c1csc(NC(=O)c2cc(Cl)ccc2NS(=O)(=O)c2ccc(Oc3ccccc3Cl)cc2)n1,inhibition,[1],22.1%
Cc1cc(CO)c2cccc(Cc3cccc(NC(=O)c4nc(C5CCNCC5)oc4C)c3)c2n1,inhibition,"PRVABC59, Concentration 49.95 uM, Number of replicates 2.0, Standard deviation 2.83494201600161 %",-5.64%
same,inhibition,"PRVABC59, Concentration 99.9 uM, Number of replicates 2.0, Standard deviation 2.936734747350333 %",-6.74%
Cc1cc(CO)c2cccc(Cc3ccccc3NC(=O)c3nc(-c4ccccc4)oc3C(F)(F)F)c2n1,inhibition,"PRVABC59, Concentration 49.95 uM, Number of replicates 2.0, Standard deviation 1.8373680900098652 %",5.06%
same,inhibition,"PRVABC59, Concentration 99.9 uM, Number of replicates 2.0, Standard deviation 1.2469667752869535 %",9.26%
Cc1cc(CO)c2cccc(NC(=O)c3nc(-c4ccccc4)oc3C(F)(F)F)c2n1,inhibition,"PRVABC59, Concentration 49.95 uM, Number of replicates 2.0, Standard deviation 2.699761899961709 %",15.3%
same,inhibition,"PRVABC59, Concentration 99.9 uM, Number of replicates 2.0, Standard deviation 2.5993991268892636 %",24.8%
Cc1cc(CO)c2cccc(Cc3ccccc3NC(=O)c3nc(C4CCNCC4)oc3C)c2n1,inhibition,"PRVABC59, Concentration 49.95 uM, Number of replicates 2.0, Standard deviation 3.130141914719793 %",12.3%
same,inhibition,"PRVABC59, Concentration 99.9 uM, Number of replicates 2.0, Standard deviation 0.6412983547468495 %",60.8%
Cc1cc(CO)c2cccc(NC(=O)c3nc(C4CCNCC4)oc3C)c2n1,inhibition,"PRVABC59, Concentration 49.95 uM, Number of replicates 2.0, Standard deviation 16.97136657317194 %",81.5%
same,inhibition,"PRVABC59, Concentration 99.9 uM, Number of replicates 2.0, Standard deviation 2.022315036184036 %",88.9%
Cc1cc(CO)c2cccc(NC(=O)[C@H]3CCNC3)c2n1,inhibition,"PRVABC59, Concentration 49.95 uM, Number of replicates 2.0, Standard deviation 1.562551081581127 %",-4.16%
same,inhibition,"PRVABC59, Concentration 99.9 uM, Number of replicates 2.0, Standard deviation 2.5850257028478962 %",4.64%
Cc1cc(N)c2cc(Cl)cc(Cl)c2n1,inhibition,"PRVABC59, Concentration 99.9 uM, Number of replicates 2.0, Standard deviation 12.824277322413067 %",-8.83%
COC(=O)c1ccc(F)c(Cn2cc(C3CCNCC3)c(C)n2)c1,inhibition,"PRVABC59, Concentration 49.5 uM, Number of replicates 2.0, Standard deviation 1.8234550992150553 %",1.56%
same,inhibition,"PRVABC59, Concentration 99.01 uM, Number of replicates 2.0, Standard deviation 0.947622366220452 %",0.074%
same,inhibition,"PRVABC59, Concentration 198.0 uM, Number of replicates 2.0, Standard deviation 0.08409628118336304 %",3.65%
COc1cc(COc2cc(C)nc3ncnn23)nc(N2CCNCC2)n1,inhibition,"PRVABC59, Concentration 49.5 uM, Number of replicates 2.0, Standard deviation 2.68247440066745 %",1.51%
same,inhibition,"PRVABC59, Concentration 99.01 uM, Number of replicates 2.0, Standard deviation 1.6078501771858478 %",0.374%
same,inhibition,"PRVABC59, Concentration 198.0 uM, Number of replicates 2.0, Standard deviation 1.0644090707345926 %",1.09%
